# The supplement of paper PMC12669032
# A number with no mark means an inactive call.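 The calls were made as follows: active = AUC reduced over 20% with Padj below 0.05 in at least 2 of 3 replicates; inactive = otherwise.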
# Experiments:
# Assay in all cases: growth AUC relative to DMSO control (median of replicates) (fraction); higher = more growth (less inhibition), active = hit call of the paper
# Details in all cases: 20 µM; 24 h
# Akkermansia muciniphila = test system: Akkermansia muciniphila
# How it was run: (§1)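 Gut bacterial monocultures in mGAM were treated with 20 µM compound (1% DMSO) and grown anaerobically at 37 °C in round-bottom 96-well plates from OD600 0.05. OD600 was read hourly for 24 h, with the minimum OD set to 0. Area under the growth curve was normalised to the plate median of solvent-only wells, or to row and column medians on the industrial chemical plate. Each value is the median of three biological replicates, each grown on a separate day.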
# Bacteroides caccae = test system: Bacteroides caccae
# How it was run: as §1
# Bacteroides clarus = test system: Bacteroides clarus
# How it was run: as §1
# Bacteroides dorei = test system: Bacteroides dorei
# How it was run: as §1
# Bacteroides stercoris = test system: Bacteroides stercoris
# How it was run: as §1
# [1] = test system: Bacteroides thetaiotaomicron
# How it was run: as §1
# Bacteroides uniformis = test system: Bacteroides uniformis
# How it was run: as §1
# [2] = test system: Bifidobacterium longum subsp. longum
# How it was run: as §1
# Clostridium difficile = test system: Clostridium difficile
# How it was run: as §1
# Collinsella aerofaciens = test system: Collinsella aerofaciens
# How it was run: as §1
# Coprococcus comes = test system: Coprococcus comes
# How it was run: as §1
# Escherichia coli ED1a = test system: Escherichia coli ED1a
# How it was run: as §1
# Escherichia coli IAI1 = test system: Escherichia coli IAI1
# How it was run: as §1
# Eubacterium rectale = test system: Eubacterium rectale
# How it was run: as §1
# [3] = test system: Fusobacterium nucleatum subsp. animalis
# How it was run: as §1
# Lactobacillus gasseri = test system: Lactobacillus gasseri
# How it was run: as §1
# Lactobacillus paracasei = test system: Lactobacillus paracasei
# How it was run: as §1
# Odoribacter splanchnicus = test system: Odoribacter splanchnicus
# How it was run: as §1
# [4] = test system: Parabacteroides distasonis
# How it was run: as §1
# Parabacteroides merdae = test system: Parabacteroides merdae
# How it was run: as §1
Compound,growth AUC (Akkermansia muciniphila),growth AUC (Bacteroides caccae),growth AUC (Bacteroides clarus),growth AUC (Bacteroides dorei),growth AUC (Bacteroides stercoris),growth AUC [1],growth AUC (Bacteroides uniformis),growth AUC [2],growth AUC (Clostridium difficile),growth AUC (Collinsella aerofaciens),growth AUC (Coprococcus comes),growth AUC (Escherichia coli ED1a),growth AUC (Escherichia coli IAI1),growth AUC (Eubacterium rectale),growth AUC [3],growth AUC (Lactobacillus gasseri),growth AUC (Lactobacillus paracasei),growth AUC (Odoribacter splanchnicus),growth AUC [4],growth AUC (Parabacteroides merdae)
CCOP(=S)(OCC)SCS(=O)C(C)(C)C (stereo not given),0.905,0.997,1.02,0.944,1.08,1.02,0.989,1.02,1,0.987,1.05,1.04,1.01,1.01,1.07,0.959,0.754,1.04,1.01,1.01
CC(C)(C)c1ccc(CSc2cnn(C(C)(C)C)c(=O)c2Cl)cc1,0.971,0.95,0.959,0.991,1.07,0.975,0.986,0.97,0.963,0.999,0.976,1,0.986,0.966,1.05,0.945,1.16,1.07,0.988,0.962
N#Cc1c(Cl)cccc1Cl,0.866,1.03,0.979,1.04,0.989,1,0.922,0.898,1.01,1.02,0.994,0.999,1.03,0.936,1.04,1.17,0.884,1.01,1.04,1.01
CCCCOC(=O)c1ccccc1C(=O)OCCCC,1.05,0.94,1.01,0.998,0.99,1,0.978,0.938,1.02,0.985,1,1,0.962,1.07,1.06,0.911,0.986,1.07,0.759 (active),0.964
CN(C)C(=O)Nc1cccc(OC(=O)NC(C)(C)C)c1,1.19,0.771,1.01,0.977,1.4,0.958,0.883,1.01,0.928,0.918,0.974,0.995,0.972,1.19,1.07,0.934,0.934,0.551 (active),1.01,0.959
Cc1ccc(NC(=O)c2snnc2C)cc1Cl,0.741,0.968,0.914,1.03,0.879,0.905,1.02,0.898,1,1.05,0.965,0.968,0.937,1,0.938,1.08,0.866,0.975,0.986,0.973
CC(C)N(C(=O)CCl)c1ccccc1,0.256 (active),1.02,0.969,1.01,0.978,0.933,0.96,0.946,0.965,1.05,0.961,0.982,1.02,0.923,0.911,1.17,0.946,0.942,0.992,0.982
C=CCN=C=S,0.98,0.968,0.993,1.01,0.977,1.02,1.02,0.999,1.01,1.02,1,1.01,0.979,0.974,1.06,1.05,0.991,1,0.996,1.03
O=C(O)COc1nc(Cl)c(Cl)cc1Cl,1.13,0.874,0.989,0.94,1.19,1,0.993,1.04,0.963,0.99,0.867,0.971,1.01,1.15,1.1,0.818,1.01,0.992,0.781,1.01
COP(=O)(OC)OC1=C(Cl)C2C=CCC12 (stereo not given),1.03,0.928,0.995,1,1.42,1.02,1.02,1.01,1,0.964,0.999,0.968,1.03,1.01,1.04,0.957,1.02,0.892,0.975,1.03
COP(=S)(OC)Oc1nc(Cl)c(Cl)cc1Cl,1.06,1.01,1,0.998,0.947,0.96,0.935,1.01,0.975,0.991,0.978,0.986,0.997,0.913,0.94,1.07,0.989,0.942,0.937,0.951
O=[N+]([O-])c1cc(Cl)ccc1Cl,1.04,0.998,0.977,0.986,1.03,0.989,1.02,1.01,0.995,0.964,0.935,0.983,0.979,1.04,1.04,0.872,1.05,1.04,1.01,0.987
CCCN(CC)CC1COC2(CCC(C(C)(C)C)CC2)O1 (stereo not given),0.871,0.99,0.952,1.07,0.87,1.02,1.04,0.79,0.985,0.981,0.993,1,0.959,0.987,0.899,1.04,0.947,0.978,0.966,0.965
CCCN(CCC)N=O,1.07,1.01,1.02,1,1,0.999,1.03,0.902,1.01,0.977,1.02,1.03,1,0.979,0.989,0.956,0.984,1.06,1.11,1.03
CC(C)CC(C)c1sccc1NC(=O)c1cn(C)nc1C(F)(F)F (stereo not given),0.99,0.967,0.94,1.02,1.07,0.938,0.942,1.02,1,0.99,0.984,0.998,0.946,1.01,1.04,0.945,1.02,0.782,0.856,0.977
CCC(C)Nc1c([N+](=O)[O-])cc(C(C)(C)C)cc1[N+](=O)[O-] (stereo not given),0.988,0.953,0.939,0.98,1.11,0.931,0.945,0.81,0.938,0.959,0.975,1.01,0.939,0.995,1.02,0.938,1.01,1.02,0.919,0.966
CCOP(=O)(SC(C)CC)N1CCSC1=O (stereo not given),0.9,1.02,0.977,1,1.07,0.992,0.996,1.02,1.02,1.05,1,0.984,0.986,0.862,1.01,0.997,1.01,1.04,1.05,1.01

Compound,growth AUC (Akkermansia muciniphila),growth AUC (Bacteroides caccae),growth AUC (Bacteroides clarus),growth AUC (Bacteroides dorei),growth AUC (Bacteroides stercoris),growth AUC [1],growth AUC (Bacteroides uniformis),growth AUC [2],growth AUC (Clostridium difficile),growth AUC (Collinsella aerofaciens),growth AUC (Coprococcus comes),growth AUC (Escherichia coli ED1a),growth AUC (Escherichia coli IAI1),growth AUC (Eubacterium rectale),growth AUC [3],growth AUC (Lactobacillus gasseri),growth AUC (Lactobacillus paracasei),growth AUC (Odoribacter splanchnicus),growth AUC [4],growth AUC (Parabacteroides merdae)
CNC(=O)O/N=C(\C)SC,0.938,0.99,0.981,1.03,1.06,0.988,0.988,0.91,0.999,1.03,0.981,0.979,1.01,1.01,0.985,1.02,0.967,0.992,0.986,1
C[N+](C)(C)CCCl.[Cl-],1.06,1.01,1.03,0.983,1.08,1.02,1.01,0.997,1,1.02,1.05,1.02,1.03,1.04,1.11,0.944,1.05,1.01,1.06,1.03
CC(C)N1C(=O)c2ccccc2NS1(=O)=O,1.21,0.999,0.999,0.946,1,1.01,0.977,1.06,0.98,0.967,1.05,0.972,0.97,1.1,1.01,0.945,0.932,0.992,0.787,1.02
S=C1NCCN1,1.05,0.998,0.998,1.06,1.13,1.01,1.03,0.947,1.05,1.02,1.02,1.01,1.01,1.04,1.08,1.02,0.923,1.04,1.05,1.04
CC(C)(C)N(NC(=O)c1ccc(Cl)cc1)C(=O)c1ccccc1,0.852,0.973,0.986,0.983,1.02,0.939,1.01,1.04,1.11,1.02,0.995,1.01,1.01,1,0.913,1.09,1.1,0.988,0.96,0.97
O=S(=O)(Oc1ccc(Cl)cc1)c1ccc(Cl)cc1,1.09,0.97,0.998,0.812,0.973,0.972,0.995,1.02,1.01,0.961,1.01,0.971,1,1.08,1.09,0.84,0.926,0.983,0.761 (active),0.945
CNC(=O)Oc1cccc2c1OC(C)(C)C2O (stereo not given),1.07,1.01,1.04,1.02,1.06,1.01,0.998,0.967,1.03,1.01,1.05,1.01,1.01,1.05,1.15,0.862,1.11,1.02,0.88,1.09
COc1ccc(-c2ccccc2)cc1NNC(=O)OC(C)C,0.865,0.921,0.974,0.991,1.08,0.958,0.942,0.982,0.993,1.05,0.957,1.03,1.01,1,0.965,0.967,0.971,0.948,0.892,0.937
CNC(=O)O/N=C/C(C)(C)S(C)(=O)=O,0.927,0.994,0.962,1.02,0.973,1,1.01,1.05,0.966,1.01,0.98,1.03,1.03,0.939,0.97,1.05,1,0.964,1.04,0.977
CCCSC(=O)N(CCC)CCC,0.868,0.991,0.957,1.02,0.946,1.01,1.02,1.04,1.01,0.967,0.994,0.974,0.985,1.01,1,1.01,0.954,1.01,0.995,0.991
Oc1cc(Cl)cc(Cl)c1,1.04,1.01,1,0.996,1.08,0.917,1.01,0.998,1,1.01,1.02,1,1.02,1.08,1.1,1.08,0.957,1.03,0.997,0.973
CCCN(CCC)c1c([N+](=O)[O-])cc(C(F)(F)F)cc1[N+](=O)[O-],1.02,1.02,1.04,1.03,1.05,0.976,1.01,1.1,1,1.01,1,1.02,1.01,1.01,1.03,1.03,1.09,1.01,1.09,1.01
ClC(Cl)=C(c1ccc(Cl)cc1)c1ccc(Cl)cc1,1.1,0.933,0.961,0.953,1.18,0.956,1.01,1.05,0.969,0.842,0.914,1,0.986,1.02,1.03,0.938,0.921,1.02,0.985,0.909
C[C@@H](Oc1ccc(Oc2ncc(C(F)(F)F)cc2Cl)cc1)C(=O)O,0.971,0.97,0.964,0.942,1.02,0.992,0.975,0.912,0.99,0.994,1,0.97,0.994,0.973,1.02,0.94,0.972,0.98,0.989,0.996
Nc1cc(Cl)ccc1Cl,1.03,0.993,1.05,1.04,1.25,1.03,1.03,0.992,1,1.01,1,1,1.01,0.989,1.07,1.04,0.958,1,1.02,1.04
COc1cc(OC)nc(NC(=O)[N-]S(=O)(=O)c2ncccc2OCC(F)(F)F)n1.[Na+],1.07,0.973,0.982,0.995,0.888,0.77 (active),1.02,1.07,1,1,0.957,0.993,0.982,1.04,1.08,0.9,1.04,0.932,1.03,0.974
